Holding throughout (experiment): PBM; 200 nM protein, PBS
Common to all, as to details: dsDNA, one strand shown

For test [1], the target named is ALX4 (Homo sapiens, UniProt Q9H161 200-286).
Test [2] has as its target ALX4 (Homo sapiens, UniProt Q9H161 200-286, Q225E).
Test [3] addresses PRRX1 (Homo sapiens, UniProt P54821 80-166, F113S).
Test [4] deals with PRRX1 (Homo sapiens, UniProt P54821 80-166).
In test [5] the target is HOXB6 (Homo sapiens, UniProt P17509 132-218, K202E).
The target in test [6] is T1, NKX2-6 (Homo sapiens, UniProt A6NCS4 118-204, R150C).
T1 sequence: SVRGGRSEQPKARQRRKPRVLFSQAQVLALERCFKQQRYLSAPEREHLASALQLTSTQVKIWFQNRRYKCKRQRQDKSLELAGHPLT

Test [7] deals with MSX2 (Homo sapiens, UniProt P35548 130-214, R199I).
For test [8], the target named is ALX3 (Homo sapiens, UniProt O95076 139-225, N203Q).
Test [9] addresses MSX2 (Homo sapiens, UniProt P35548 130-214).
Test [10] deals with ALX3 (Homo sapiens, UniProt O95076 139-225).
In test [11] the target is ALX3 (Homo sapiens, UniProt O95076 139-225, L168Q).
Test [12] has as its target ALX3 (Homo sapiens, UniProt O95076 139-225, L168V).
The target of test [13] is MSX2 (Homo sapiens, UniProt P35548 130-214, F161Y).
In test [14] the target is ALX3 (Homo sapiens, UniProt O95076 139-225, N203S).
Test [15] has as its target HOXB6 (Homo sapiens, UniProt P17509 132-218).

18 sequences from article PMC11006913 can be followed below.

Chain of ALX4 (Homo sapiens, UniProt Q9H161 200-286, Q225E) (Q9H161 200-286 Q225E): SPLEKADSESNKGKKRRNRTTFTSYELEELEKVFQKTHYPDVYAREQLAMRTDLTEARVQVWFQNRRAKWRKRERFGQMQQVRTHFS
Chain of ALX4 (Homo sapiens, UniProt Q9H161 200-286) (Q9H161 200-286): as the sequence (Q9H161 200-286 Q225E) above, with E26Q counted along it
Chain of HOXB6 (Homo sapiens, UniProt P17509 132-218, K202E) (P17509 132-218 K202E): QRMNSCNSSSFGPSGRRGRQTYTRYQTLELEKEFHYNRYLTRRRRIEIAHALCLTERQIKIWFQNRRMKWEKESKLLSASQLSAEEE
Chain of HOXB6 (Homo sapiens, UniProt P17509 132-218) (P17509 132-218): as the sequence (P17509 132-218 K202E) above, with E71K counted along it
Chain of PRRX1 (Homo sapiens, UniProt P54821 80-166, F113S) (P54821 80-166 F113S): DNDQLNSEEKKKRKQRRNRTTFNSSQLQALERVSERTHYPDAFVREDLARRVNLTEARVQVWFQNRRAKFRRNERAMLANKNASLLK
Chain of MSX2 (Homo sapiens, UniProt P35548 130-214, R199I) (P35548 130-214 R199I): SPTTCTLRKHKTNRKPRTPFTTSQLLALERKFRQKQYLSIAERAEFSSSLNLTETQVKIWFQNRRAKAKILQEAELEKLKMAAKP
Chain of ALX3 (Homo sapiens, UniProt O95076 139-225, N203S) (O95076 139-225 N203S): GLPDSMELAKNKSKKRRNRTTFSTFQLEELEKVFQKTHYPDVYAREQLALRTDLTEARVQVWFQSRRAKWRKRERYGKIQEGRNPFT
Chain of MSX2 (Homo sapiens, UniProt P35548 130-214) (P35548 130-214): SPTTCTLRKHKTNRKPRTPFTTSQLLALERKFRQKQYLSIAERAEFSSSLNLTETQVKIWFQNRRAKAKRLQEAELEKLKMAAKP
Chain of ALX3 (Homo sapiens, UniProt O95076 139-225, L168V) (O95076 139-225 L168V): as the sequence (O95076 139-225 N203S) above, with L30V, S65N counted along it
Chain of ALX3 (Homo sapiens, UniProt O95076 139-225) (O95076 139-225): as the sequence (O95076 139-225 N203S) above, with S65N counted along it
Chain of PRRX1 (Homo sapiens, UniProt P54821 80-166) (P54821 80-166): as the sequence (P54821 80-166 F113S) above, with S34F counted along it
Chain of ALX3 (Homo sapiens, UniProt O95076 139-225, N203Q) (O95076 139-225 N203Q): as the sequence (O95076 139-225 N203S) above, with S65Q counted along it
Chain of ALX3 (Homo sapiens, UniProt O95076 139-225, L168Q) (O95076 139-225 L168Q): as the sequence (O95076 139-225 N203S) above, with L30Q, S65N counted along it
Chain of MSX2 (Homo sapiens, UniProt P35548 130-214, F161Y) (P35548 130-214 F161Y): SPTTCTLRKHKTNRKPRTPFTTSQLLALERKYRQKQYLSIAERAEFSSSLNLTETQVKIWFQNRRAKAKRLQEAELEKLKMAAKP

For TCAATGAA, the binding signal is 10.1 upbm affinity estimate (log intensity, higher = more binding, comparable within an allelic series) in test [1] and 9.63 upbm affinity estimate (log intensity, higher = more binding, comparable within an allelic series) in test [2].

For CGCCTTGA, the binding signal is 8.09 upbm affinity estimate (log intensity, higher = more binding, comparable within an allelic series) in test [1] and 8.15 upbm affinity estimate (log intensity, higher = more binding, comparable within an allelic series) in test [2].

With CCGCGAAG, the binding signal in test [1] was 8.14 upbm affinity estimate (log intensity, higher = more binding, comparable within an allelic series); in test [2] it was 8.32 upbm affinity estimate (log intensity, higher = more binding, comparable within an allelic series).

As to CGCCCTTC, the binding signal in [1] is 8.03 upbm affinity estimate (log intensity, higher = more binding, comparable within an allelic series); in test [2] it was 8.24 upbm affinity estimate (log intensity, higher = more binding, comparable within an allelic series).

For ATAAGCAC, the binding signal was 9.96 upbm affinity estimate (log intensity, higher = more binding, comparable within an allelic series) in test [1] and 9.46 upbm affinity estimate (log intensity, higher = more binding, comparable within an allelic series) in test [2].

Consider CTATAATA, for which the binding signal in [1] is 11.6 upbm affinity estimate (log intensity, higher = more binding, comparable within an allelic series); in [2], 10.8 upbm affinity estimate (log intensity, higher = more binding, comparable within an allelic series).

As for AACGACAT, the binding signal is 9.98 upbm affinity estimate (log intensity, higher = more binding, comparable within an allelic series) in test [1] and 9.4 upbm affinity estimate (log intensity, higher = more binding, comparable within an allelic series) in [2].

With CCTCGAAC, the binding signal in test [1] is 8.02 upbm affinity estimate (log intensity, higher = more binding, comparable within an allelic series); in [3], 9.46 upbm affinity estimate (log intensity, higher = more binding, comparable within an allelic series); in test [2], 8.29 upbm affinity estimate (log intensity, higher = more binding, comparable within an allelic series); in [4], 9.07 upbm affinity estimate (log intensity, higher = more binding, comparable within an allelic series).

With CCATTATC, the binding signal in test [1] was 11.3 upbm affinity estimate (log intensity, higher = more binding, comparable within an allelic series); in test [2], 10.2 upbm affinity estimate (log intensity, higher = more binding, comparable within an allelic series).

In the case of CCCGACAG, the binding signal is 8.07 upbm affinity estimate (log intensity, higher = more binding, comparable within an allelic series) in [1] and 8.17 upbm affinity estimate (log intensity, higher = more binding, comparable within an allelic series) in [2].

Regarding CTCGATCC, the binding signal in test [1] was 8.2 upbm affinity estimate (log intensity, higher = more binding, comparable within an allelic series); in [2], 8.33 upbm affinity estimate (log intensity, higher = more binding, comparable within an allelic series).

In the case of GGCATGCC, the binding signal was 8.37 upbm affinity estimate (log intensity, higher = more binding, comparable within an allelic series) in test [1] and 8.31 upbm affinity estimate (log intensity, higher = more binding, comparable within an allelic series) in [2].

On to CCACCGGC, for which the binding signal in [1] is 8.04 upbm affinity estimate (log intensity, higher = more binding, comparable within an allelic series); in test [5] it was 8.97 upbm affinity estimate (log intensity, higher = more binding, comparable within an allelic series); in [2], 7.94 upbm affinity estimate (log intensity, higher = more binding, comparable within an allelic series); in test [6], 9.32 upbm affinity estimate (log intensity, higher = more binding, comparable within an allelic series); in test [7], 9.39 upbm affinity estimate (log intensity, higher = more binding, comparable within an allelic series); in [8], 7.68 upbm affinity estimate (log intensity, higher = more binding, comparable within an allelic series). For the same sequence, the binding signal in [9] is 9.41 upbm affinity estimate (log intensity, higher = more binding, comparable within an allelic series); in test [10], 7.64 upbm affinity estimate (log intensity, higher = more binding, comparable within an allelic series); in test [11], 7.76 upbm affinity estimate (log intensity, higher = more binding, comparable within an allelic series); in test [12], 7.67 upbm affinity estimate (log intensity, higher = more binding, comparable within an allelic series); in test [13], 9.32 upbm affinity estimate (log intensity, higher = more binding, comparable within an allelic series); in [14], 7.64 upbm affinity estimate (log intensity, higher = more binding, comparable within an allelic series). Besides, in test [15], the binding signal is 8.83 upbm affinity estimate (log intensity, higher = more binding, comparable within an allelic series).

Turning to CGACGCAG, the binding signal in test [1] is 7.86 upbm affinity estimate (log intensity, higher = more binding, comparable within an allelic series); in test [2] it was 7.87 upbm affinity estimate (log intensity, higher = more binding, comparable within an allelic series).

For CTCTCGCC, the binding signal in [1] is 7.89 upbm affinity estimate (log intensity, higher = more binding, comparable within an allelic series); in test [2] it was 8.06 upbm affinity estimate (log intensity, higher = more binding, comparable within an allelic series).

As to CCTGCAGG, the binding signal in test [1] was 8.12 upbm affinity estimate (log intensity, higher = more binding, comparable within an allelic series); in test [5] it was 9.05 upbm affinity estimate (log intensity, higher = more binding, comparable within an allelic series); in [2], 8.04 upbm affinity estimate (log intensity, higher = more binding, comparable within an allelic series); in test [15], 8.92 upbm affinity estimate (log intensity, higher = more binding, comparable within an allelic series).

In the case of CCTCCTAC, the binding signal in [1] is 7.75 upbm affinity estimate (log intensity, higher = more binding, comparable within an allelic series); in [2], 8.06 upbm affinity estimate (log intensity, higher = more binding, comparable within an allelic series).

As to ATAACCTC, the binding signal was 9.88 upbm affinity estimate (log intensity, higher = more binding, comparable within an allelic series) in [1] and 9.24 upbm affinity estimate (log intensity, higher = more binding, comparable within an allelic series) in test [2].
